# Results reported in PubChem BioAssay AID687021 (Broad Institute, 2013).
# Active and inactive are the calls of the source.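 Rule for the calls: active = compounds lowering luciferase light whose fitted half-effect concentration is at most twice the top tested dose; inconclusive = flat curve with 30 to 70% inhibition, or poor fit; inactive = the rest.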
# Assay: luciferase signal loss, tTA control fusion, HeLa F-luc tTA cells, dry powder, counter-screen for HIV Env fusion inhibitor project, dose response (AID 687021)
# Details: luciferase luminescence counterscreen; series mostly up to 35 µM
row,Structure (SMILES),outcome
1,CCOc1ccc(S(=O)(=O)NCc2ccncc2)cc1OCC,inactive
2,Cc1noc(C)c1S(=O)(=O)Nc1cccc2c1O[C@@H](CN(C)Cc1ccc(C(F)(F)F)cc1)[C@@H](C)CN([C@@H](C)CO)C2=O,inactive
3,COc1ccc(S(=O)(=O)NCc2ccncc2)cc1OC,inactive
4,C[C@H]1CCCCO[C@@H](CN(C)Cc2ccncc2)[C@@H](C)CN([C@@H](C)CO)C(=O)c2cc(NC(=O)Nc3ccccc3)ccc2O1,inactive
5,CC(C)(C)c1ccc(-c2noc(CCC(=O)NCC3CCCO3)n2)cc1 (stereo not drawn),inactive
6,O=C(CCCn1c(=S)[nH]c2cc3c(cc2c1=O)OCO3)N1CCN(c2ccc(Cl)cc2)CC1,inactive
7,Nc1nonc1C(=O)NCCNCc1c(OCc2ccccc2F)ccc2ccccc12,inactive
8,Oc1ccc(CNc2ccccc2F)c2cccnc12,inactive
